Records with an inconclusive call do not appear. Activity calls are given as the source filed them. The call rests on the fitted dose curve; in most records, active means well fitted inhibition curve with a large enough effect; inconclusive means small, poorly fitted or top-dose-only effect; inactive means no such curve, though single readings can be large or run the other way.

The nature of the experiment: Confirmation assay for measurement of the activity of small molecule inhibitors on Zika virus induced Caspase-3 activity in human iPSC derived neural progenitor cells (hNPCs). The conditions noted are these: hNPC ZIKV-induced caspase-3/7, Caspase-Glo luminescence, 6 h; series mostly up to 46.1 µM; activity, negative = inhibition: at the top concentration. The source says: National Center for Advancing Translational Sciences [NCATS] Johns Hopkins University School of Medicine Florida State University Assay Overview: Increase in the Caspase-3 activity indicates an activation of apoptosis cell death pathway caused by Zika virus infection in certain types of neuronal cells including human neural progenitor cells (hNPCs), astrocytes, and astrocytoma cell line (SNB-19). This cell-based caspase-3 activity assay measures the increased caspase-3 activity in the human iPSC derived neural progenitor cells (hNPCs) after a 6-hour Zika virus infection with a luminescence readout. A decrease in the luminescence signal in this assay by small molecule treatment indicates an inhibitory effect of that small molecule on the Zika virus induced caspase-3 activity that may correlate with its effect on reduction of Zika virus caused cell death.
Assay Protocol Summary: The medium for hNPCs consists of DMEM/F12, N2 supplement (ThermoFisher, Cat.# 17502048), NEAA (ThermoFisher, Cat. # 11140050), 2 ug/ml heparin, 2 uM cyclopamine, and B27 (ThermoFisher, Cat. # 17504044). A Caspase-Glo 3/7 assay kit (catalog number G8092; Promega, Madison, WI) was used to detect caspase-3 activity induced by Zika virus infection in human cells. The reagent mixture was reconstituted as described in the protocol from the manufacturer. Polystyrene tissue culture treated and PDL coated white plates were obtained from Greiner Bio-One (Monroe, NC). Cells were seeded in 384- or 1536-well assay plates and cultured at 37 C with 5% CO2 for 16 to 20 hours. The typical cell seeding density in the 1536-well plate assay is 350 cells/well in 3 ul medium for hNPCs in tissue culture treated plates. Compounds were added to cells and incubated for one hour before addition of ZIKV solution to cells (2 FFU/cell). After incubation at 37 C with 5% CO2 for 6 hours, the reagent mixture of Caspase-Glo 3/7 assay kit was added to each well, followed by incubation at room temperature for 30 minutes. The luminescence intensity of the assay plates was measured using a ViewLux plate reader (PerkinElmer). Data were normalized by using the cell-containing wells without ZIKV as a negative control (0% induction of caspase 3/7 activity) and wells containing ZIKV infected cells (Caspase-3 activity induced) as a positive control (100% induction of caspase 3 activity). The percentage inhibitions of the increased Caspase-3 activity by small molecule inhibitors were then calculated.
Turning to `CC=CC[C@@H](C)C(=O)[C@H]1C(=O)N[C@@H](C(C)C)C(=O)N(C)CC(=O)N(C)[C@@H](CC(C)C)C(=O)N[C@@H](C(C)C)C(=O)N(C)[C@@H](CC(C)C)C(=O)N[C@@H](C)C(=O)N[C@H](C)C(=O)N(C)[C@@H](CC(C)C)C(=O)N(C)[C@@H](CC(C)C)C(=O)N(C)[C@@H](C(C)C)C(=O)N1C`, the “activity, negative = inhibition” value is 33.5% (inactive).

`Cc1ccc(C(=O)c2ccc(CC(=O)O)n2C)cc1`: the “activity, negative = inhibition” value is -28.4% (inactive).

As to `CCN1/C(=C/C=C/c2sc3ccccc3[n+]2CC)Sc2ccccc21`, the “activity, negative = inhibition” value was 77.5% [at 23.8 µM] (inactive).

For `CN1CC(=O)N2C(Cc3c([nH]c4ccccc34)[C@H]2c2ccc3c(c2)OCO3)C1=O` (stereo not given in full), the “activity, negative = inhibition” value is 6.79% (inactive).

As to `CC(=O)Nc1ccc([C@H](C)C(=O)Nc2ncc(C(C)C)s2)cc1`, the Potency is 17.3 µM (active).

With `C=CCCCCCCCCC(=O)O`, the “activity, negative = inhibition” value was -13.2% (inactive).

In the case of `CN(C)c1ccc(N=NS(=O)(=O)O)cc1`, the “activity, negative = inhibition” value was -26.5% [at 88.3 µM] (inactive).

In the case of `Cc1c(N)c(=O)n(-c2ccccc2)n1C`, the “activity, negative = inhibition” value was -16.4% (inactive).

As for `CO[C@H]1C(=O)[C@]2(C)[C@@H](OC)C[C@H]3OC[C@@]3(OC(C)=O)[C@H]2[C@H](OC(=O)c2ccccc2)[C@]2(O)C[C@H](OC(=O)[C@H](O)[C@@H](NC(=O)OC(C)(C)C)c3ccccc3)C(C)=C1C2(C)C`, the “activity, negative = inhibition” value was 69.4% (inactive).

As for `CC(C)(C)OC(=O)CN(Cc1ccc(Cl)cc1)Cc1ccc([N+](=O)[O-])s1`, the “activity, negative = inhibition” value is 38.9% [at 88.3 µM] (inactive).

As for `Cc1oncc1C(=O)Nc1ccc(C(F)(F)F)cc1`, the Potency is 1.38 µM (active).

On to `COc1ccc(NC(=O)/C=C/c2ccc(Cl)cc2)cc1`, for which the Potency was 2.45 µM (active).

For the compound `C[C@@H]1CCN(C(=O)CC#N)C[C@H]1N(C)c1ncnc2[nH]ccc12`, the “activity, negative = inhibition” value is -11.3% (inactive).

Turning to `O=C(c1ccccc1)c1ccc2n1CCC2C(=O)O` (stereo not given), the Potency is 13.8 µM (active).

As to `NC1CCC(Nc2nc(Nc3ccc(C(=O)N4CCCCC4)cc3)c3ncn(-c4cccc(F)c4)c3n2)CC1` (stereo not given), the “activity, negative = inhibition” value is 150% (inactive).

`CCCCCCCCCCCC(=O)[O][Sn]([CH2]CCC)([CH2]CCC)[O]C(=O)CCCCCCCCCCC`: the “activity, negative = inhibition” value is 5.93% (inactive).

As to `N#C/C(=C\c1ccc(O)c(O)c1)C(=O)Nc1ccccc1`, the Potency is 15.5 µM (active).

As to `O=C(O)CCC(=O)c1ccc(-c2ccccc2)cc1`, the Potency was 19.5 µM (active).

With `N#CC1(c2ccc(NC(=O)c3cccnc3NCc3ccncc3)cc2)CCCC1`, the “activity, negative = inhibition” value was -30.6% (inactive).

Take `O=C(O)Cc1ccc(-c2ccccc2)cc1`: the “activity, negative = inhibition” value is -18.7% (inactive).

With `CC(C)c1ccc2oc3nc(N)c(C(=O)O)cc3c(=O)c2c1`, the Potency is 1.73 µM (active).

As to `C[C@@H](O[C@H]1OCCN(Cc2n[nH]c(=O)[nH]2)[C@@H]1c1ccc(F)cc1)c1cc(C(F)(F)F)cc(C(F)(F)F)c1`, the “activity, negative = inhibition” value is 31.4% (inactive).

As for `COc1cccc(-c2ccc(NC(=O)C3=C(C(=O)O)CCC3)c(F)c2)c1`, the Potency was 2.45 µM (active).

With `O=C(Oc1ccccc1)c1cccc(C(=O)Oc2ccccc2)c1`, the Potency is 3.98 µM (active).

As for `O=C(O)c1cccc(-c2noc(-c3ccccc3F)n2)c1`, the Potency is 1.73 µM (active).

Take `CN1CC(=O)N/C1=N/C(=O)Nc1cccc(Cl)c1`: the Potency was 4.35 µM (active).

`CC[C@]1(O)C[C@H]2CN(CCc3c([nH]c4ccccc34)[C@@](C(=O)OC)(c3cc4c(cc3OC)N(C=O)[C@H]3[C@@](O)(C(=O)OC)[C@H](OC(C)=O)[C@]5(CC)C=CCN6CC[C@]43[C@@H]65)C2)C1`: the “activity, negative = inhibition” value was 46.5% (inactive).

As for `Nc1ccc(N=Nc2ccccc2)c(N)n1`, the Potency was 15.5 µM (active).

On to `COc1cc2nc(N3CCN(C(=O)C4CCCO4)CC3)nc(N)c2cc1OC` (stereo not given), for which the Potency is 9.75 µM (active).

On to `Clc1ccccc1-c1nc(-c2ccncc2)no1`, for which the Potency was 4.35 µM (active).

As to `c1ccc2[nH]c(-c3cscn3)nc2c1`, the Potency is 9.75 µM (active).

For the compound `CC(C(=O)O)c1ccc(C(=O)c2ccccc2)s1` (stereo not given), the Potency is 6.9 µM (active).

Consider `O=C(Nc1cc2cc[nH]c2cn1)c1ccccc1`, for which the Potency is 3.46 µM (active).

In the case of `CN(C)CCCSc1ccccc1NC(=O)/C=C/c1ccccc1`, the Potency was 17.3 µM (active).

In the case of `Cc1cc(O)c2c(c1)C(=O)c1cc(O)cc(O)c1C2=O`, the Potency was 1.95 µM (active).

With `CC(=C(CCOC(=O)C(C)C)SSC(CCOC(=O)C(C)C)=C(C)N(C=O)Cc1cnc(C)nc1N)N(C=O)Cc1cnc(C)nc1N`, the “activity, negative = inhibition” value is -2.44% (inactive).

As to `Cc1nc(-c2ccc(OCC(C)C)c(C#N)c2)sc1C(=O)O`, the Potency is 3.88 µM (active).

In the case of `Cc1ccc(O)c(-n2nc3ccccc3n2)c1`, the Potency was 4.35 µM (active).

On to `C[C@@H](N)c1ccc(C(=O)Nc2ccnc3[nH]ccc23)cc1`, for which the “activity, negative = inhibition” value was 2.76% (inactive).

For the compound `Cc1ccc(O)c(N=Nc2ccccc2)n1`, the Potency was 1.23 µM (active).

The record behind these values is PubChem BioAssay AID1224855 (National Center for Advancing Translational Sciences (NCATS), 2016).
